Assay outcomes deposited in PubChem BioAssay by several laboratories.
HSV augment – HSV replication enhancement. maximum fold increase. HSV replication augmentation in cells, fold increase. actives 0.005% (n = 220,000); in the data active = maximum fold increase above about 1.5; inconclusive = no clear call, values can overlap the other calls; tested in PC3 cells
Measles CPE – protection of cells from measles virus. Measles virus-infected cells, CPE protection, absorbance. protection (pct of control), % at 4 µM. actives 1.5% (n = 140,000); in the data active = protection mostly above about 24%, no sharp cut-off; inactive = mostly below about 26%
KCC2 mod – modulates chloride dependent transport by human KCC2 | B-score of Tl+ flux slope (higher = more flux/activation; lower = inhibition) at 10 µM | AID 1456 | actives 2.2% (n = 190,000) | KCC2 cells, thallium flux FluoZin-2 fluorescence | Q9H2X9;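 active = thallium flux slope and its plate-corrected score both differing from the plate sample mean at a set confidence after two filtering rounds, in either direction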;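 note: slope of fluorescence scaled to starting intensity during 10 to 20 s after thallium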
ROMK primary – modulators of human ROMK potassium channel | actives 2% (n = 130,000) | AID 1918 | B-score at 10 µM | Tet-inducible ROMK, thallium flux fluorescence; actives lie on both sides;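 active = signal ratio slope over the read window, or its plate-corrected B-score, at least 3 SD from the plate mean, either direction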;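 note: B-score of the F/F0 ratio slope over 7 to 12 s after thallium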
Arbovirus inh – antivirals against arbovirus infection; arbovirus infection cell-based antiviral screen; inhibition, % at 10 µM; actives 0.37% (n = 200,000); in the data active = inhibition above about 30%
ROMK hit retest – retested hit modulating human ROMK potassium channel | shares compounds with ROMK primary | ROMK thallium flux, fluorescence ratio; hits give low values | normalized thallium flux (F/F0 slope) at 10 µM | actives 54% (n = 3,000);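 active = Flux at 10 µM at least 3 SD below or above vehicle control mean in one or both replicates; inconclusive = no clear call, values can overlap the other calls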
Numbers without * were called inactive; i = inactive; ? = inconclusive; . = no result given. Sampled rows, rich in hits. Any-hit rate of the full collection: about 4%.

SMILES | HSV augment | Measles CPE | KCC2 mod | ROMK primary | Arbovirus inh | ROMK hit retest
CCOc1c(CNc2nnnn2C)cccc1OC | i | . | 0.729 | 0.0677 | 2.3 | .
CN(c1ccccc1)S(=O)(=O)c1ccc(C(=O)N2CCc3ccccc3C2)cc1 | i | . | -1.99 | -0.472 | 0.6 | .
C=CCN=Cc1c(C)[nH]n(-c2ccccc2)c1=O | i | . | 0.0948 | . | 5.1 | .
COc1ccccc1C1CCN(c2ccc([N+](=O)[O-])c(OC)c2)CC1 | i | . | -1.35 | . | . | .
N#C/C(=C\c1c[nH]c2ccccc12)C(=O)Nc1ncc(Cc2ccc(Cl)cc2Cl)s1 | i | 2.1 | 1.3 | . | -36.4 | .
C=C1CC2C(=O)N(Cc3ccccc3)C(C(=O)OCC)(C(=O)OCC)C1N2C(=O)OC(C)(C)C (stereo unspecified) | i | . | . | . | . | .
COC(=O)c1cc(C(=O)NCc2ccccc2)c(=O)[nH]c1C | i | . | -0.244 | . | -27.9 | .
CON1C(=O)C(=O)N(OC)C2CCCCC21 (stereo unspecified) | . | 11.4 | -0.0129 | . | 0.7 | ?
CC(=O)C(Sc1ncnc2c1nnn2-c1ccc(F)cc1)C(=O)N(C)C (stereo unspecified) | i | 4.2 | -0.0237 | . | -13.7 | 0.0731
COC(=O)CNC(=O)C(C)NC(=O)CNC(=O)OCc1ccccc1 (stereo unspecified) | i | 11.3 | -0.672 | . | 12.8 | 0.0769
Cc1c(C(=O)Nc2ccncc2)oc2ccccc12 | i | 14.1 | -0.269 | . | 1.2 | 0.0741
COc1cccc(/C=N/NC(=O)c2ccc([N+](=O)[O-])cc2Cl)c1O | i | 6.7 | -0.283 | -0.0767 | -19.8 | .
O=C(COc1ccccc1CNCc1ccccc1)Nc1ccccc1 | i | 8.7 | -3.1 | -2.37* | -43.0 | 0.0563*
Cc1ccc(C(=O)NC(C#N)=C(Cl)Cl)cc1 | i | . | 1.38 | -2.04 | -36.5 | 0.0613*
Cc1cc(Cl)ccc1OC(C)C(=O)Nc1ccccc1N1CCOCC1 (stereo unspecified) | . | 10.3 | -0.736 | . | 3.7 | ?
COc1ccc(CS(=O)(=O)/C(Cl)=C(/Cl)C(=O)Nc2ccc(OC)nc2)cc1 | i | -0.4 | 0.863 | -2.76* | -35.6 | ?
COc1ccc2occ(C(=O)c3coc4ccc(O)c(CN(C)C)c34)c2c1 | i | 4.2 | -2.96 | . | 1.2 | 0.0609*
COc1ccccc1-n1cc(C(=O)NCC(=O)NCc2ccc(F)cc2)c2ccccc2c1=O | i | . | . | 3.11* | 1.4 | 0.0849
CC(C)Cn1cnc2c(c(-c3ccccc3)c(-c3ccccc3)n2Cc2ccco2)c1=N | i | 6.5 | . | -4.34* | -30.2 | 0.044*
COc1ccc(C(=O)NC(CC(C)C)C(=O)O)cc1OC (stereo unspecified) | i | 37.9 | -0.175 | 0.982 | -0.5 | .
COc1ccc(CCNC(=O)c2cn3ccc(C)cc3n2)cc1OC | i | . | 0.253 | -0.131 | 7.8 | .
CCCC(c1nnnn1C(C)(C)C)N1CCN(c2ccccc2)CC1 (stereo unspecified) | i | . | 0.000764 | -13* | -5.1 | 0.0827
Cc1ccc(C(=O)COC(=O)c2cn3ccccc3n2)cc1 | i | . | -0.0576 | 0.437 | 9.4 | .
COC(Cn1c2c(c3cc(C)ccc31)CCCC2NCc1ccccc1)OC (stereo unspecified) | i | . | -0.669 | -3.88* | . | 0.066*
CCOc1ccc(-n2c(=S)sc3c(=O)[nH]c(SCC(=O)NC(C)CC)nc32)cc1 (stereo unspecified) | i | 5.1 | 1.25 | 0.57 | 7.1 | .
SMILES | HSV augment | Measles CPE | KCC2 mod | ROMK primary | Arbovirus inh | ROMK hit retest
O=C(CCNC(=O)c1ccccc1)Nc1cccnc1 | i | . | . | 0.609 | 9.0 | .
N=c1c2c(-c3ccccc3)c(-c3ccccc3)n(Cc3ccco3)c2ncn1CCCN1CCOCC1 | i | . | -0.00169 | -2.76* | -33.6 | 0.049*
CC(C)/C=N\NC(=O)CCCCC(=O)N/N=C/C(C)C | i | 38.2 | -0.138 | . | -8.4 | 0.0825
Cc1cccc(N=Cc2cc(Br)cc(Cl)c2O)c1 | i | . | 2.37 | 4.06* | -2.1 | 0.115*
COc1ccc(NC(=O)/C(Cl)=C(/Cl)S(=O)Cc2ccccc2)cn1 (stereo unspecified) | i | -0.4 | . | -3.52* | -45.4 | 0.0466*
NC(=O)C(=O)N/N=C/c1c(F)c(F)c(F)c(F)c1F | i | . | -0.318 | 0.272 | -7.5 | .
CC(C)(C)NC(=O)NC(=O)CN1CCN(c2cccc(Cl)c2)CC1 | i | . | -0.298 | . | . | .
Cc1cccc(C)c1NC(=O)c1ccc(-c2ccc(Cl)cc2Cl)o1 | i | 9.9 | 0.124 | -2.93* | 27.6 | 0.052*
N#C/C(=C\C=C\c1ccccc1)c1nc(-c2ccc(Cl)cc2)cs1 | i | . | 0.981 | . | . | .
Cc1ccc(-c2cc(=O)c3cc(F)ccc3[nH]2)cc1 | i | 6.0 | 0.633 | 0.956 | -2.2 | .
O=C1c2ccccc2C(=O)N1CC1c2ccccc2CCN1C(=O)C1CCCCC1 (stereo unspecified) | i | 8.9 | -1.54 | 0.503 | 1.7 | .
CC12CCC(C(=O)N(CC(O)CN3CCN(Cc4ccccc4)CC3)C1=O)C2(C)C (stereo unspecified) | i | . | -1.09 | -0.0428 | . | .
CCC(C(=O)NC(C)CCc1ccco1)n1nc(C)n2c(cc3occc32)c1=O (stereo unspecified) | i | 1.9 | -1.12 | . | -10.4 | .
S=c1[nH]cc(-c2ccccc2)n1-c1cccc(Cl)c1 | i | 6.1 | 3.19 | 1.46 | -7.8 | .
N=c1c2ccccc2nnn1-c1cccc(C(F)(F)F)c1 | i | . | -0.907 | 0.0587 | 0.6 | .
CCOc1cc2[nH]c(=S)n(CCN3CCCCC3CC)c(=O)c2cc1OCC (stereo unspecified) | i | 12.8 | 0.675 | 0.0176 | -5.1 | .
Cc1ccc(CC(=O)NCc2ccc(F)cc2)cc1 | i | . | -0.0357 | 4.4* | -12.8 | 0.0943
c1ccc(CSc2n[nH]c(-c3ccco3)n2)cc1 | i | 13.6 | -0.254 | 1.99* | 2.4 | 0.0726
COc1cc2c(cc1OC)-c1c(OC)c(OC)cc3ccnc(c13)C2=O | . | 0.7 | -2.28 | -3.35* | -40.1 | 0.0541*
CN(Cc1ccccc1)C(=O)c1ccccc1-c1ccccc1 | i | . | -0.213 | 0.753 | 8.6 | .
COCCCNC(=O)c1cc(C(=O)c2ccccc2Br)c[nH]1 | i | . | -0.41 | -0.752 | -3.5 | .
CCCN(CCC)S(=O)(=O)c1ccc(Cl)c(OC)c1 | i | . | -0.363 | -16* | 0.1 | ?
